From PubChem BioAssay (NCI)
The panel holds about 79,000 compounds, 15% with a hit somewhere; the sample as a whole holds those more often. Calls of active or inactive are those of the source. Rule as the data show it: active = growth inhibition above about 70%; inactive = the rest.

Experiments:
[1] = NCI Yeast Anticancer Drug Screen. Data for the rad50 strain (AID 155);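 also: 0% = growth of vehicle-only cultures of the same strain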; conditions: S. cerevisiae rad50 strain growth inhibition; at 50.0 µM; active compounds read high
In short: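 Inhibition values express reduced yeast growth in compound-treated cultures relative to vehicle-treated controls.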

[2] = NCI Yeast Anticancer Drug Screen. Data for the mec2-1 strain (AID 157); conditions: S. cerevisiae mec2-1 strain, at 50.0 µM, active compounds read high
In short: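 mec2-1 yeast strain, carrying an alteration in DNA damage repair or cell cycle control, was exposed to compounds; growth inhibition was measured relative to vehicle-treated controls.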

[3] = NCI Yeast Anticancer Drug Screen. Data for the sgs1 mgt1 strain (AID 161);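 also: 0% = growth of cultures given vehicle only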; conditions: S. cerevisiae sgs1 mgt1 strain, at 50.0 µM, active compounds read high
In short: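 This yeast growth screen uses a strain with defined DNA-repair lesions; compound-treated growth is compared with vehicle-treated growth.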

[4] = NCI Yeast Anticancer Drug Screen. Data for the cln2 rad14 strain (AID 165);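 also: 0% = growth equal to vehicle treated cultures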; conditions: S. cerevisiae cln2 rad14 strain, at 50.0 µM, active compounds read high
In short: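 Yeast carrying cln2 and rad14 alterations (cell cycle control and DNA damage repair) were exposed to compounds. Growth inhibition was measured against vehicle-treated controls.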

[5] = NCI Yeast Anticancer Drug Screen. Data for the bub3 strain (AID 167); conditions: S. cerevisiae bub3 mutant strain, at 50.0 µM, active compounds read high
In short: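 Steps: expose the mutant yeast strain to compound; grow alongside vehicle-treated cultures; measure growth; express inhibition against the vehicle cultures.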

[6] = NCI Yeast Anticancer Drug Screen. Data for the mlh1 rad18 strain (AID 175); conditions: S. cerevisiae mlh1 rad18 strain growth inhibition; at 50.0 µM; active compounds read high
In short: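 Growth inhibition of the yeast strain was measured after compound exposure and expressed relative to vehicle-treated controls. The strain carries defined defects in DNA damage repair.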

Compound	growth inhibition [1]	growth inhibition [2]	growth inhibition [3]	growth inhibition [4]	growth inhibition [5]	growth inhibition [6]
CCCCCCCCCCCCCCCCc1ccc(CCCC(=O)O)cc1	-20.8% (inactive)	-16.2% (inactive)	-13.3% (inactive)	5.45% (inactive)	-17.3% (inactive)	12.5% (inactive)
N#Cc1c(C(=O)NN)c2c(-c3ccc4ccccc4c3)n[nH]c(=O)c2[nH]c1=O	20.4% (inactive)	23.4% (inactive)	30.4% (inactive)	4.1% (inactive)	7.1% (inactive)	42.9% (inactive)
CC1(C)CC(=O)C(/C(=N/NC(=S)NN)C(=O)Nc2nc3ccc([N+](=O)[O-])cc3s2)C(=O)C1	35.8% (inactive)	20.2% (inactive)	-15.2% (inactive)	-26.9% (inactive)	1% (inactive)	16.4% (inactive)
Cc1cc(N=Nc2ccc(S(=O)(=O)O)c3ccccc23)ccc1O	-33.6% (inactive)	9.75% (inactive)	-5.1% (inactive)	-66.1% (inactive)	12.9% (inactive)	-5.6% (inactive)
O=C1/C(=C/c2cccc3ccccc23)CCc2ccc([N+](=O)[O-])cc21	-34.5% (inactive)	-23.6% (inactive)	-49.9% (inactive)	-23.9% (inactive)	20.1% (inactive)	-15.6% (inactive)
COc1ccc(C(C)(C)C#N)cc1	-20.7% (inactive)	13.6% (inactive)	-5.95% (inactive)	-12.8% (inactive)	-10.6% (inactive)	31.6% (inactive)
CCN/C(C)=C\C(=O)OCC	-0.9% (inactive)	8.95% (inactive)	-0.65% (inactive)	-17.2% (inactive)	-9.95% (inactive)	1.25% (inactive)
CCN(CC)CCN(C)C(=O)C(=O)c1ccccc1	-20.1% (inactive)	-0.85% (inactive)	-10.6% (inactive)	9.75% (inactive)	4.8% (inactive)	-8.2% (inactive)
CC(=O)Nc1ccc(C(=O)CC(c2ccccc2)N2CCOCC2)cc1 (stereo unspecified)	4.3% (inactive)	14.1% (inactive)	11.9% (inactive)	-19% (inactive)	26.1% (inactive)	2.8% (inactive)
Cc1ccc(Br)c([N+](=O)[O-])c1	5.1% (inactive)	-4.75% (inactive)	2.1% (inactive)	5.85% (inactive)	-0.2% (inactive)	1.75% (inactive)
CC(C)c1cccc(C(C)C)c1NC(=O)OC1CCCCC1	-11.7% (inactive)	-22.8% (inactive)	8.2% (inactive)	20.2% (inactive)	-1.6% (inactive)	-2.85% (inactive)
CN(C)C(=S)Nc1ccc(S(=O)(=O)N2CCCCC2)cc1	-7.9% (inactive)	-28.4% (inactive)	-2.7% (inactive)	1.15% (inactive)	-16.4% (inactive)	-7.85% (inactive)
O=c1cnc2c(ccc3ccccc32)[nH]1	-2.7% (inactive)	-20.8% (inactive)	-16.1% (inactive)	6.55% (inactive)	8.4% (inactive)	-5.95% (inactive)
CC(=O)OCCOCN1C(=O)CC(=O)NC1=O	-10.2% (inactive)	-10.6% (inactive)	-4.5% (inactive)	-5.45% (inactive)	-22.3% (inactive)	-30.2% (inactive)
CCCCCP(=O)(CCC(C)C)CC(C)C (stereo unspecified)	8.95% (inactive)	7.3% (inactive)	20.7% (inactive)	28.9% (inactive)	-10.6% (inactive)	-6.6% (inactive)
CC(=O)C(CCN(C)C)c1ccc2c(c1)CCc1ccccc1-2 (stereo unspecified)	13.3% (inactive)	5.65% (inactive)	19.4% (inactive)	-8.45% (inactive)	13.3% (inactive)	27.6% (inactive)
COc1ccc(-c2nc(SCC(=O)O)n(-c3ccccn3)c2-c2ccc(OC)cc2)cc1	70.7% (active)	66.5% (inactive)	82.3% (active)	83.7% (active)	42.9% (inactive)	77.7% (active)
CC(=O)OCC(OC(C)=O)C(OC(C)=O)C(OC(C)=O)C(S)S (stereo unspecified)	5.2% (inactive)	50.1% (inactive)	30.1% (inactive)	-4.2% (inactive)	29.9% (inactive)	28.9% (inactive)

Compound	growth inhibition [1]	growth inhibition [2]	growth inhibition [3]	growth inhibition [4]	growth inhibition [5]	growth inhibition [6]
O=S(=O)(Cl)c1c(F)c(F)c(F)c(F)c1F	-31.3% (inactive)	-41.1% (inactive)	-19.9% (inactive)	24.1% (inactive)	-0.25% (inactive)	-21.4% (inactive)
O=C1CCCCC(=O)Nc2ccc3nc4ccccc4c(c3c2)SCCCCCCCCSc2c3ccccc3nc3ccc(cc23)N1	-13.4% (inactive)	-9.65% (inactive)	2.55% (inactive)	-6.05% (inactive)	-2.3% (inactive)	-4.2% (inactive)
CCCC/C(C)=N/NC(N)=S	2.3% (inactive)	-4.3% (inactive)	-4.3% (inactive)	-2.65% (inactive)	-15.9% (inactive)	1.9% (inactive)
O=C(CC(C(=O)c1cccs1)c1ccsc1)c1cccs1 (stereo unspecified)	-23.8% (inactive)	-22.6% (inactive)	0.85% (inactive)	21% (inactive)	25.8% (inactive)	-38.7% (inactive)
Nc1ccc(C(=O)NN2C(=O)C(Cl)C2c2cc(Br)ccc2O)cc1 (stereo unspecified)	29.1% (inactive)	11.6% (inactive)	30.7% (inactive)	-32.1% (inactive)	29.1% (inactive)	10.8% (inactive)
C#CC(C)(C)OCC(O)CCl (stereo unspecified)	1.85% (inactive)	5.65% (inactive)	1.65% (inactive)	-28.8% (inactive)	-15.4% (inactive)	2.45% (inactive)
O=C(N/N=C\c1ccccc1)Nc1cccc2ccccc12	-27.4% (inactive)	16.4% (inactive)	20.3% (inactive)	-25.9% (inactive)	27.9% (inactive)	-9.75% (inactive)
C/C(=C1/N=C(c2ccccc2)OC1=O)c1ccccc1	39.5% (inactive)	70% (active)	65.4% (inactive)	75.7% (active)	94.6% (active)	80.5% (active)
Cc1ccc(S(=O)(=O)OCC2OC(CCCO)C/C([Si](C)(C)C)=C\CC2Cl)cc1 (stereo unspecified)	48.8% (inactive)	19.9% (inactive)	38.2% (inactive)	31.6% (inactive)	34.5% (inactive)	19.4% (inactive)
CC1(CO)OC(n2cnc3c(N)ncnc32)C(O)C1O (stereo unspecified)	-25.8% (inactive)	-30.8% (inactive)	-52.6% (inactive)	-8.25% (inactive)	-14.7% (inactive)	-29.2% (inactive)
O=C(/C=C/c1cccc2ccccc12)c1ccccc1Cl	52.9% (inactive)	-9.25% (inactive)	7.65% (inactive)	16.9% (inactive)	-6.65% (inactive)	35.2% (inactive)
COc1cc(NCc2c(O)ccc3ccccc23)c2ncccc2c1	46.1% (inactive)	28.1% (inactive)	13.1% (inactive)	-11.2% (inactive)	7.75% (inactive)	62.8% (inactive)
N#CCc1n[nH]c(Cc2ccccc2)n1	2.35% (inactive)	6.6% (inactive)	3.9% (inactive)	7.6% (inactive)	0.8% (inactive)	12.4% (inactive)
CC(=O)OC[C@H]1O[C@@H](O[C@H]2[C@H](OC(C)=O)C=CO[C@@H]2COC(C)=O)C(OC(C)=O)[C@H]2OC(C)(C)O[C@H]21 (stereo partly specified)	-9% (inactive)	-14.8% (inactive)	-18.9% (inactive)	3.5% (inactive)	7.05% (inactive)	4.95% (inactive)
Nc1ccc(OCCCc2c(N)nc(N)nc2N)c(Cl)c1	98% (active)	99.1% (active)	99.3% (active)	98.2% (active)	98.3% (active)	98.5% (active)
Cc1nc2ccc(-c3ccccc3)cc2nc1C	-9.25% (inactive)	5.7% (inactive)	-20.9% (inactive)	4.45% (inactive)	-5.05% (inactive)	3.7% (inactive)
Fc1ccccc1-c1nc2ccccc2s1	45% (inactive)	3.75% (inactive)	19.3% (inactive)	-3.45% (inactive)	6.05% (inactive)	28.3% (inactive)
N#C/C(=C/n1c(=S)[nH]c2ccc([N+](=O)[O-])cc21)C(N)=O	-53.3% (inactive)	-41% (inactive)	-50.4% (inactive)	2.15% (inactive)	-24% (inactive)	-70.9% (inactive)
